In PubChem BioAssay (NCATS) one finds max response data, which are given here for 40 compounds.

The structures appear in SMILES notation. Inconclusive results are not listed.

A short description of one experiment: qHTS Assay for Lipid Storage Modulators (AID 1519). Particulars: Drosophila S3 cells, BODIPY lipid droplet/cell ratio, laser cytometry; measured here: cell count channel max response; cells loaded with oleic acid. In a few lines:
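Cells seeded at 5,000 per well were treated with compounds over a concentration series and loaded with oleic acid (400 uM, as added). Lipid droplet fluorescence (488 nm excitation, 500-530 nm channel) was read by laser-scanning cytometry and normalized to 20 uM Triacsin C.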
Take `CC=C(/C(=C/C)c1ccc(O)cc1)c1ccc(O)cc1`: the max response is -14.6%.
`Cc1ccnc(N)c1`: the max response is -7.5%.
With `CC1(C)S[C@@H]2[C@H](NC(=O)[C@@H](N)c3ccccc3)C(=O)N2[C@H]1C(=O)O[C@H]1OC(=O)c2ccccc21`, the max response was -27.2%.

The same experiment, now with this note: Drosophila S3 cells, BODIPY lipid droplet/cell ratio, laser cytometry; measured here: lipid channel max response; cells loaded with oleic acid.
For the compound `CCO[C@H]1O[C@@H]([C@H](COCc2ccccc2)OCc2ccccc2)[C@@H](OCc2ccccc2)[C@H]1O`, the max response was -12.6%.
`FC(F)(F)c1ccccc1-c1ccc2ncnc(NC3CCNCC3)c2c1`: the max response came to 6.31%.
Still for that read-out and setting: for `Cc1cc2ccc(=O)oc2cc1OC[C@@H](O)C(C)(C)O` the value was 21.2%.
`C1CCC(C(C[C@@H]2CCCCN2)C2CCCCC2)CC1`: the max response was -15.6%.
`Nc1ncnc2c1nc(Br)n2[C@H]1O[C@H]2COP(=O)(O)O[C@H]2[C@@H]1O`: the max response is 0.508%.
Turning to `COc1cc(N[C@@H](C)CCCN)c2ncccc2c1`, the max response is -2.77%.
Take `CC(C)(C)NC(=O)[C@@H]1C[C@H]2CCCC[C@@H]2CN1C[C@H](O)[C@H](Cc1ccccc1)NC(=O)[C@@H](CC(N)=O)NC(=O)c1ccc2ccccc2n1`: the max response was -0.968%.
On to `COC(=O)C1=C(C)NC(C)=C(C(=O)OCCN(C)Cc2ccccc2)[C@H]1c1cccc([N+](=O)[O-])c1`, for which the max response is -13.6%.
Regarding `CC/C=C\C[C@H]1C(=O)CC[C@@H]1CC(=O)O`, the max response is -11.5%.
The same measure, in the same setting: then `COc1cccc(-c2nc(NCCc3c[nH]c4ccc(OC)cc34)c3ccccc3n2)c1`, with -5.2%; and `C[C@@H](CN1c2ccccc2Sc2ccccc21)N(C)C`, with -13.4%.
`C[C@@H](Cc1cccc(C(F)(F)F)c1)NCCOC(=O)c1ccccc1`: the max response is -18.4%.
Regarding `C=Cc1c(C)c2cc3nc(cc4[nH]c(cc5nc(cc1[nH]2)C(C)=C5CCC(=O)O)c(CCC(=O)OC)c4C)[C@@]1(C)C3=CC=C(C(=O)OC)[C@H]1C(=O)OC` (tested in a mixture with another compound), the max response was 2.29%.
Regarding `O=C(OC[C@@H](O)CO)c1ccccc1Nc1ccnc2cc(Cl)ccc12`, the max response amounted to 3.2%.
Turning to `C=C(C)[C@H]1CC[C@]2(C(=O)O)CC[C@]3(C)[C@@H](CC[C@H]4[C@@]5(C)CC[C@@H](O)C(C)(C)[C@@H]5CC[C@@]43C)[C@H]12`, the max response is -17.2%.
With `Nc1ncnc2c1ncn2[C@@H]1O[C@H](COP(=O)(O)O)[C@@H](O)[C@@H]1O`, the max response was -10.8%.
With `CC1=C(CCC(=O)O)c2cc3nc(cc4[nH]c(cc5[nH]c(cc1n2)c(C)c5C(C)O)c(C)c4C(C)O)C(C)=C3CCC(=O)O` (stereo not drawn), the max response is 18.6%.
With `CO[C@]1(NC(=O)[C@H](C(=O)O)c2ccc(O)cc2)C(=O)N2C(C(=O)O)=C(CSc3nnnn3C)CO[C@H]21`, the max response was -8.95%.
On to `COc1ccc2c(c1)N(C[C@@H](C)CN(C)C)c1ccccc1S2`, for which the max response is -12.9%.
In the case of `CCN(CC)CCOC(=O)[C@@H](c1ccccc1)C1CCCCC1`, the max response was -16.6%.
On to `O[C@@](CCN1CCCCC1)(c1ccccc1)[C@@H]1C[C@H]2C=C[C@@H]1C2`, for which the max response was -2.67%.
Regarding `O=C1C=CC(=O)c2c1ccc1c2ccc2ccccc21`, the max response was -3.16%.
In the case of `C[C@@](N)(C(=O)O)c1cccc(CC(=O)O)c1`, the max response came to 3.55%.
`NCCC(=O)N[C@@H](Cc1cnc[nH]1)C(=O)O`: the max response is -9.96%.
Consider `C/C(=C\CNc1ncnc2nc[nH]c12)CO`, for which the max response worked out at 3.25%.
In the case of `CCC(=O)[C@@]1(C)[C@H](C)C[C@@H]2[C@@H]3CCC4=CC(=O)C=C[C@@]4(C)[C@H]3[C@H](O)C[C@]21C`, the max response was -19.8%.
For `Nc1ncn([C@H]2O[C@@H](CO)[C@@H](O)[C@@H]2O)c(=O)n1`, the max response was -7.83%.
For the compound `COc1cc2ccc(=O)oc2c(O)c1O`, the max response was found to be 11.4%.
Consider `C[C@@H]1O[C@H](O[C@@H]2[C@H](C)O[C@H](O[C@@H]3[C@H](C)O[C@H](O[C@H]4CC[C@]5(C)[C@@H](CC[C@@H]6[C@H]5C[C@@H](O)[C@]5(C)[C@@H](C7=CC(=O)OC7)CC[C@]65O)C4)C[C@@H]3O)C[C@@H]2O)C[C@H](O)[C@@H]1O`, for which the max response was 1.22%.
Consider `CCC(C)(C)C(=O)O[C@@H]1C[C@H](C)C=C2C=C[C@H](C)[C@@H](CC[C@H]3C[C@@H](O)CC(=O)O3)[C@H]21`, for which the max response was -20.7%.
With `Cc1onc(-c2c(F)cccc2Cl)c1C(=O)N[C@H]1C(=O)N2[C@H]1SC(C)(C)[C@H]2C(=O)O`, the max response was -7.5%.
For the compound `CCN(CC)[C@@H](C)CN1c2ccccc2Sc2ccccc21`, the max response is -2.65%.
As for `O=c1cc(-c2cccc(O)c2)oc2cc(O)ccc12`, the max response is 28%.
Still for that read-out and setting: then `COC(=O)[C@@H]1[C@@H]2C[C@H]3c4[nH]c5cc(OC)ccc5c4CCN3C[C@@H]2C[C@H](OC(=O)/C=C\c2cc(OC)c(OC)c(OC)c2)[C@H]1OC`, with -3.85%; and `CO[C@@H]1CC[C@@]2(C)[C@@H](CC[C@@]3(C)[C@H]2CC=C2[C@H]4CC(C)(C)[C@H](O)[C@@H](OC(C)=O)[C@]4(CO)[C@H](O)C[C@]23C)[C@@]1(C)CO` (tested in a mixture with another compound), with 7.61%.
As for `CN1[C@H](CC(=O)c2ccccc2)CCC[C@H]1C[C@@H](O)c1ccccc1`, the max response was -13.6%.
Take `CC[C@H](C(=O)[C@H](C)[C@H](O)[C@H](C)CCc1ccc(C)c(O)c1C(=O)O)[C@H]1O[C@](CC)([C@@H]2CC[C@@](O)(CC)[C@H](C)O2)C[C@H]1C`: the max response was -85.1%.
For the compound `CC=C(/C(=C/C)c1ccc(O)cc1)c1ccc(O)cc1`, the max response is -18.3%.
With `Cc1ccnc(N)c1`, the max response is -8.73%.
Take `CC1(C)S[C@@H]2[C@H](NC(=O)[C@@H](N)c3ccccc3)C(=O)N2[C@H]1C(=O)O[C@H]1OC(=O)c2ccccc21`: the max response is -29.9%.
